Measurements published in PubChem BioAssay AID1159580 (chemical genetic matrix, 2015).
Several values for one entry are separate records, joined by “and”; a condition that tells them apart may be missing. Identical values can stand only once. Among all 5,500 compounds or so, about 2,000 (36%) were called active. About 18% were inconclusive and are not listed. Cut-off read from the data, not from the text of the source: active = normalized growth mostly below about 0.91 (no sharp cut-off); inconclusive = no clear call, values can overlap the other calls; inactive = mostly above about 0.92. This is one part of the list.

Assay: chemical genetic growth profiling, strain panel (AID 1159580);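 note: tested at 20 µM; growth read once vehicle control cultures reached saturation at 30 °C; 1 = growth at the plate median or of vehicle wells; lower values mean less growth of the strain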
Settings: S. cerevisiae deletion strains, growth OD

Measured: normalized growth

CCC(=O)OCC(=O)[C@@]1(OC(=O)CC)[C@@H](C)CC2C3CCC4=CC(=O)C=C[C@]4(C)C3(F)[C@@H](O)C[C@@]21C (stereo partly drawn)
inactive: locus YAL021C, strain ccr4, stronger effect = lower value 0.958 | locus YAL026C, strain drs2, stronger effect = lower value 1 | locus YAL030W, strain snc1, stronger effect = lower value 1 | locus YBL061C, strain skt5, stronger effect = lower value 1.01 | locus YBR009C, strain hhf1, stronger effect = lower value 0.999 | locus YBR023C, strain chs3, stronger effect = lower value 1.01 | locus YBR171W, strain sec66, stronger effect = lower value 1 | locus YBR229C, strain ROT2, stronger effect = lower value 0.925 | locus YBR231C, strain swc5, stronger effect = lower value 1.01 | locus YBR279W, strain paf1, stronger effect = lower value 1.01 | locus YCL011C, strain gbp2, stronger effect = lower value 0.988 | locus YCL016C, strain dcc1, stronger effect = lower value 1.01 | locus YCL029C, strain bik1, stronger effect = lower value 0.952 | locus YCL061C, strain MRC1, stronger effect = lower value 1.01 | locus YCL069W, strain vba3, stronger effect = lower value 0.996 | locus YCR088W, strain abp1, stronger effect = lower value 0.997 | locus YDL005C, strain med2, stronger effect = lower value 0.994 | locus YDL040C, strain nat1, stronger effect = lower value 1 | locus YDL074C, strain BRE1, stronger effect = lower value 0.793 | locus YDL101C, strain DUN1, stronger effect = lower value 0.95 | locus YDL185W, strain tfp1, stronger effect = lower value 0.927 | locus YDL192W, strain arf1, stronger effect = lower value 0.927 | locus YDR001C, strain nth1, stronger effect = lower value 0.991 | locus YDR069C, strain doa4, stronger effect = lower value 0.993 | locus YDR101C, strain arx1, stronger effect = lower value 0.948 | locus YDR137W, strain rgp1, stronger effect = lower value 1.01 | locus YDR150W, strain NUM1, stronger effect = lower value 0.974 | locus YDR159W, strain sac3, stronger effect = lower value 1.01 | locus YDR195W, strain ref2 1 | locus YDR297W, strain sur2, stronger effect = lower value 0.996 | locus YDR318W, strain mcm21, stronger effect = lower value 0.945 | locus YDR334W, strain swr1, stronger effect = lower value 1.01 | locus YDR335W, strain msn5, stronger effect = lower value 0.998 | locus YDR388W, stronger effect = lower value 0.947 | locus YDR392W, strain spt3, stronger effect = lower value 0.988 | locus YDR502C, strain sam2, stronger effect = lower value 0.926 | locus YEL003W, strain gim4, stronger effect = lower value 0.996 | locus YEL037C, strain rad23, stronger effect = lower value 0.987 | locus YEL061C, strain CIN8 (second series), stronger effect = lower value 0.989 | locus YEL061C, strain CIN8, stronger effect = lower value 0.935 | locus YER015W, strain faa2, stronger effect = lower value 0.995 | locus YER016W, strain bim1, stronger effect = lower value 1.01 | locus YER110C, stronger effect = lower value 0.952 | locus YER111C, strain swi4, stronger effect = lower value 0.999 | locus YER155C, strain BEM2 (second series), stronger effect = lower value 1.01 | locus YER155C, strain BEM2, stronger effect = lower value 0.963 | locus YFR010W, strain ubp6, stronger effect = lower value 0.993 | locus YGL078C, strain dbp3, stronger effect = lower value 0.975 | locus YGL086W, strain mad1, stronger effect = lower value 0.954 | locus YGL167C, strain pmr1, stronger effect = lower value 1 | locus YGL173C, strain kem1, stronger effect = lower value 1 | locus YGL227W, strain vid30, stronger effect = lower value 0.995 | locus YGL240W, strain doc1, stronger effect = lower value 1 | locus YGL248W, strain PDE1, stronger effect = lower value 0.943 | locus YGL253W, strain hxk2, stronger effect = lower value 1.03 | locus YHR013C, strain ard1, stronger effect = lower value 1.01 | locus YHR027C, strain rpn1, stronger effect = lower value 1 | locus YHR079C, strain IRE1 (second series), stronger effect = lower value 0.974 | locus YHR079C, strain IRE1, stronger effect = lower value 1.02 | locus YHR094C, strain hxt1, stronger effect = lower value 0.965 | locus YHR129C, strain ARP1, stronger effect = lower value 0.943 | locus YHR142W, strain chs7, stronger effect = lower value 0.988 | locus YHR200W, strain rpn10, stronger effect = lower value 0.929 | locus YIL073C, strain SPO22, stronger effect = lower value 0.825 | locus YIL125W, strain kgd1, stronger effect = lower value 0.971 | locus YIR030C, strain dcg1, stronger effect = lower value 0.959 | locus YJL092W, strain hpr5, stronger effect = lower value 0.996 | locus YJL095W, strain BCK1 (second series), stronger effect = lower value 1 | locus YJL115W, strain asf1, stronger effect = lower value 0.999 | locus YJL129C, strain trk1, stronger effect = lower value 0.951 | locus YJL134W, strain LCB3, stronger effect = lower value 0.961 | locus YJL154C, strain vps35, stronger effect = lower value 0.981 | locus YJL164C, strain tpk1, stronger effect = lower value 1 | locus YJL166W, strain qcr8, stronger effect = lower value 0.997 | locus YJL168C, strain set2, stronger effect = lower value 0.956 | locus YJL187C, strain SWE1 (second series), stronger effect = lower value 0.942 | locus YJL187C, strain SWE1, stronger effect = lower value 0.996
active: locus YAL013W, strain DEP1, stronger effect = lower value 0.876 | locus YBR021W, strain FUR4, stronger effect = lower value 0.779 | locus YDL035C, strain GPR1, stronger effect = lower value 0.846 | locus YDL134C, strain PPH21, stronger effect = lower value 0.844 | locus YDR162C, strain NBP2, stronger effect = lower value 0.708 | locus YER167W, strain BCK2, stronger effect = lower value 0.881 | locus YGR135W, strain pre9, stronger effect = lower value 0.863 | locus YGR252W, strain gcn5, stronger effect = lower value 0.71 | locus YIL066C, strain RNR3, stronger effect = lower value 0.806
0.896 (active) and 0.998 (inactive): locus YHR030C, strain SLT2, stronger effect = lower value
0.761 (active) and 1.01 (inactive): locus YJL095W, strain BCK1, stronger effect = lower value
